Most compounds without a hit are left out; they make up all but 9.3% or so of the library.
ELG1 genotoxic: qHTS screen for small molecules that induce genotoxicity in human embryonic kidney (HEK293T) cells expressing luciferase-tagged ELG1; HEK293T ELG1-luciferase reporter, luminescence, 16 h; Potency, µM (series often up to 46 µM), for the others: at the highest dose activity change, positive = activation, most hits filed as activators; 330,000 tested, 1.3% active; also: % of control where 0% means no effect; nearly all actives have a fitted effect of over 60% in size
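Genotoxicity was scored as increased ELG1-luciferase reporter signal, measured by ONE-Glo luminescence (30 min, room temperature). Compound or vehicle exposure of the HEK293T reporter cells lasted 16 hr at 37°C.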
FLuc modulator: qHTS profiling assay for firefly luciferase inhibitor/activator using purifed enzyme and Km concentrations of substrates (counterscreen for miR-21 project); purified FLuc, Km substrates, luminescence inhibition; Potency, µM (doses to about 57.5 µM), inactives show at the highest dose activity change, negative = inhibition, usual class: inhibitors; Luciferin 4-monooxygenase (Photinus pyralis), P08659; 360,000 tested, 6.9% active; AID 588342, 2011;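 also: plate controls were vehicle for no effect and reference inhibitor for full effect; nearly all actives have a fitted effect of over 55% in size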
Target sequence (P08659 whole entry, looked up): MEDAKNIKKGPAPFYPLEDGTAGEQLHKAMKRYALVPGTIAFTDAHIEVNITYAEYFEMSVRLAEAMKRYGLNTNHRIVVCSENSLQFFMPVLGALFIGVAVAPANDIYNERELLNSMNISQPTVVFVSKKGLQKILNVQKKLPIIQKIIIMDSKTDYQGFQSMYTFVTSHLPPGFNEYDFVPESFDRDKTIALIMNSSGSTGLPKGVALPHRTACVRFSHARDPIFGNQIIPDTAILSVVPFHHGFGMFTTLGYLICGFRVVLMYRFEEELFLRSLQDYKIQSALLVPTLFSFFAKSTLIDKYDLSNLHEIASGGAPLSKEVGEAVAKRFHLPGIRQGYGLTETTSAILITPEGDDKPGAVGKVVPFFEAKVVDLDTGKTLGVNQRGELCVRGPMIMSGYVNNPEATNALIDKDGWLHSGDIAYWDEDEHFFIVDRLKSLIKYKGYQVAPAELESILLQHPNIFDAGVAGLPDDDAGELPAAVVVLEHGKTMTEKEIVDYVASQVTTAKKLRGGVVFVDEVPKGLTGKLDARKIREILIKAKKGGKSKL
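Purified P. pyralis luciferase (10nM final) with 10uM D-luciferin and 10uM ATP (Km levels) in 50mM Tris acetate pH 7.5, 10mM Mg acetate, 0.01% Tween-20, 0.05% BSA; qHTS 6-point titration, ~60 µM downward; luminescence read.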
SMN2 splice enh: qHTS Assay for Enhancers of SMN2 Splice Variant Expression | HEK293 SMN2-luciferase splicing reporter, luminescence, 30-36 h | Potency, µM (doses to about 46.1 µM), for inactives: at the top dose activity change, positive = activation, actives largely listed as activators | 210,000 tested, 2.8% active; also: % of control where 0% means no effect; nearly all actives have a fitted effect of over 55% in size
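qHTS luciferase splicing reporter: luminescence rises when SMN2 exon 7 is included in transfected HEK293 cells. Compound exposure lasted 30-36 h at 37C, with 4.5 mM final sodium butyrate as control, followed by a ONE-Glo read.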
NPC1 promoter act: qHTS Assay for NPC1 Promoter Activators | Huh7 NPC1 promoter luciferase reporter, 24 h | Potency, µM (top dose mostly 9.22 µM), inactives show top-dose activation, actives largely listed as activators | 320,000 tested, 2.4% active; also: % of control where 0% means no effect; nearly all actives have a fitted effect of over 60% in size
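Huh7 cells stably carrying NPC1 promoter–luciferase, plated in Opti-MEM with 10% FBS for 2 h, were exposed to compound in DMSO for 24 h at 37 °C; luciferase reagent was added for 10 min and luminescence read.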
Rab9 prom act: qHTS Assay for Rab9 Promoter Activators; AID 485297, 2010; Potency, µM (series often up to 9.22 µM), for inactives: at the top dose activation, negative = inhibition, most hits filed as activators; Huh7 Rab9 promoter-luciferase reporter, luminescence, 24 h; 320,000 tested, 2.8% active; also: % of control where 0% means no effect; nearly all actives have a fitted effect of over 60% in size
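Luminescence from Amplite-detected luciferase (10 minutes, ambient) reports Rab9 promoter activation. Before that, stable Rab9-luciferase Huh7 cells (1500/well, reduced-serum OP-MEM I plus 10% FBS) were exposed to compound for 24 hours at 37C.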
ELG1 repair inh: qHTS screen for small molecules that inhibit ELG1-dependent DNA repair in human embryonic kidney (HEK293T) cells expressing luciferase-tagged ELG1; HEK293T ELG1-luciferase reporter, luminescence, 16 h; DNA damage induced by 5-fluorouridine; Potency, µM (top dose mostly 46.1 µM), inactives show at the top dose activity change, negative = inhibition, usual class: inhibitors; 330,000 tested, 2.3% active; AID 504467, 2011; also: % is scaled to controls: 0 for no effect and ±100 for the full control effect; nearly all actives have a fitted effect of over 55% in size
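5-Fluorouridine DNA damage + compound/DMSO, 2,000 cells/well, 16 h, 37 °C/5% CO2. ONE-Glo, 30 min RT, luminescence. Readout = decrease in reporter signal.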
* = called active by the depositor; ? = inconclusive; / = not tested or not shown; [ ] = another dose, or the depositor's remark. Calls follow the shape of the dose curve; as a rule, active = well fitted curve in the direction sought with a large enough effect; inconclusive = small, poorly fitted or top-dose-only effect, or another doubt; inactive = no such curve, though single readings can be large; an effect the other way counts as inactive or inconclusive. Potency is read from the fitted curve at half-maximal effect.

SMILES | ELG1 genotoxic | FLuc modulator | SMN2 splice enh | NPC1 promoter act | Rab9 prom act | ELG1 repair inh
Cc1c(O)ccc(-c2n[nH]c(C(=O)O)c2-c2nc3ccccc3s2)c1O | 13.4% | 16.9µM* | / | 0.5% | 16.2% | ?
Cc1cc(OCC(=O)N(Cc2ccc(N(C)C)cc2)C2CCS(=O)(=O)C2)cc(C)c1Cl (configuration not stated) | / | 0.1% | -39.8% | / | / | /
Nc1nnc(CC(=O)N/N=C/c2cccc(OCCOc3ccccc3)c2)s1 | -0.3% | 3.8% | 10µM* | ? | 3.16µM* | ?
COc1ccc(-c2cc(=O)c3ccccc3[nH]2)cc1 | 3.6% | ? | -6.7% | 4.3% | -0.4% | 1.6%
O=C(NC1CCCCCC1)c1ccc(CN2CCOCC2)cc1 | ? | 16.9µM* | ? | 3.16µM* | 3.55µM* | ?
CC(=O)c1sc(Nc2nc(C)cc(C)n2)nc1C | 13.9% | -7.8% | 24.8% | 9.6% | -0.3%[1.84 µM] | -11.8%
O=C(Nc1ccc2c(c1)OCO2)c1ccc(Cl)s1 | 2.59µM* | 4.26µM* | 7.08µM* | 2.24µM* | 2µM* | ?
CCOc1ccc(NC(=O)c2cc3c(s2)-c2ccccc2OC3)cc1 | / | 3.0% | -27.5% | / | / | /
Fc1ccc(Nc2nc(N3CCOCC3)c3ccccc3n2)cc1 | -8.3% | -5.9% | -26.5% | -0.4% | -4.1% | ?
C=CCSc1nsc(NC(=O)Nc2ccc(F)cc2)n1 | -3.1% | 23.9µM* | / | -15.1% | -27.4% | ?
O=C(Nc1ccc(C(=O)O)cc1)/C(=C\C=C\c1ccccc1)NC(=O)c1ccccc1Cl | 4.3% | 5.7% | / | 3.2% | 0.5% | -3.9%
O=C(Nc1cccc(Cl)c1)c1ccc(F)c(S(=O)(=O)N2CCN(c3ccccn3)CC2)c1 | -0.8% | -2.5% | -35.9% | -4.9% | -5.8% | 13µM*
Cc1c(C(=O)N(C)C)sc2c1c(=O)n(-c1ccc(Cl)cc1)c(=O)n2CC(=O)C(C)(C)C | / | -0.9% | / | / | / | /
CN(C)c1ccc(C(=O)N/N=C/c2ccccn2)cc1 | ? | 13.5µM* | / | 2.82µM* | 2.51µM* | ?
COc1cc(Nc2nc3c(S(=O)(=O)c4cccc(Cl)c4)nnn3c3ccsc23)cc(OC)c1 | / | 1.8% | / | / | / | /
C[C@H]1Cc2c(COc3ccccc3)nc3c(c2CO1)CN(C(=O)Cc1cccs1)CC3 | / | / | -3.1%[9.22 µM] | / | / | /
CCCn1c(-c2ccc(OC)cc2)nc2nc3ccccc3nc21 | -5.6% | ? | / | 0.4% | -1.2% | -15.9%
COc1ccc(-c2nc3ccccc3c(C(=O)Nc3ccc(S(=O)(=O)Nc4cc(C)on4)cc3)c2C)cc1 | -7.9% | ? | -39.0% | -2.5% | 1.4% | 13µM*
Cc1ccc2nc(-c3cc(NC(=O)/C=C/c4ccccc4)ccc3Cl)oc2c1 | / | ? | 7.6% | / | / | /
CC1CC(C)CN(CC(=O)Nc2ccc3c(c2)OCCO3)C1 (configuration not stated) | ? | 15.1µM* | -32.0% | ? | ? | ?
CCn1c(O)c(N=NC(=O)c2cccs2)c2ccccc21 | -8.6% | 16.9µM* | 1.1% | ? | 2.1% | ?
O=C(Nc1ccc(NC(=O)c2ccc([N+](=O)[O-])cc2[N+](=O)[O-])cc1)c1ccco1 | 14.9% | 2.4% | / | 1.1% | 18.5% | ?
CCN(Cc1ccccc1)C(=O)c1ccc(CNS(=O)(=O)c2ccc(C)cc2)cc1 | 0.7% | 4.5% | -40.5% | -1.8% | -5.7% | -23.7%
CC(C)c1ccc(/C=N\NC(=O)c2ccc(Cn3cccn3)o2)cc1 | 9.6% | 1.35µM* | 25.2% | ? | 11.1% | ?
CCOC(=O)c1c(S(=O)(=O)N2CCCC(C(=O)N(C)Cc3ccccc3)C2)c(C)n(C)c1C (configuration not stated) | / | -2.4% | / | / | / | /
SMILES | ELG1 genotoxic | FLuc modulator | SMN2 splice enh | NPC1 promoter act | Rab9 prom act | ELG1 repair inh
O=C(Nc1ccc(NC(=O)c2cccs2)cn1)c1ccccc1 | ? | 5.36µM* | 15.8µM* | 2.24µM* | 1.12µM* | ?
CCc1c(C)nc(SCC(=O)N2CCCCC2CC)[nH]c1=O (configuration not stated) | ? | -1.1% | / | -4.7% | -4.1% | ?
C/[N+]([O-])=C\C1C(=O)CCCC1=O | -5.0% | 5.3% | 10.1% | -6.8% | -4.8% | -7.9%
CCOC(=O)N1CCN(C(=O)c2cc(-c3ccc(OCC)cc3)nc3ccccc23)CC1 | 0.4% | 0.213µM* | 12.6µM* | 22.6% | ? | ?
Cc1csc(NC(=O)c2cc([N+](=O)[O-])cc([N+](=O)[O-])c2)n1 | 0.1% | ? | -67.5% | -1.1% | -5.2% | -1.5%
Cc1c(C(=O)Nc2cccc(Cl)c2)c2ccccn2c1CCc1ccncc1 | -8.1% | 16.9µM* | 8.0% | -2.5% | -5.6% | ?
O=C(N/N=C/c1ccc2c(c1)OCO2)c1ccccn1 | ? | 2.13µM* | 3.55µM* | 0.316µM* | 0.398µM* | ?
CN(c1ccccc1)c1nc2ccsc2c(=O)s1 | 13µM* | 12µM* | ? | ? | 3.16µM* | ?
Cc1cc2nc(C3CCCN(C(=S)Nc4ccccc4)C3)[nH]c2cc1C (configuration not stated) | 3.9% | ? | 2.2% | -0.7% | -3.2% | 17.9%
O=C(CN1CCN(c2ccc(O)cc2)CC1)Nc1ccc(S(=O)(=O)N2CCCC2)cc1 | 1.9% | / | / | / | / | ?
O=C(Cc1cccs1)Nc1ccc(N2CCOCC2)cc1 | ? | 16.9µM* | ? | ? | ? | ?
COc1ccc(-c2csc(N(CCCN(C)C)C(=O)c3ccccc3C)n2)cc1 | -10.5% | 1.6% | / | 7.8% | 0.282µM* | ?
Cc1ccccc1OCc1nc(-c2ccc(NC(=O)c3ccco3)cc2)no1 | ? | 10.7µM* | 7.08µM* | ? | ? | ?
Nc1ncc(Br)cc1S(=O)(=O)NCCC(=O)NC1CCCCC1 | -7.1% | -1.7% | / | -2.1% | -0.9% | -5.4%
Cc1ccc(-c2csc(N3CCC[C@@H]3C(=O)NCCn3c(-c4ccncc4)nc4ccccc43)n2)cc1 | -9.0% | -13.5% | / | -0.6% | 2.2% | 14.6µM*
Cc1ccc(-c2cc(C(=O)NCc3ccco3)c3ccccc3n2)s1 | -4.0% | 12µM* | -14.4% | 1.3% | 5.3% | -12.6%
COc1ccccc1CNC(=O)C(=O)NCC(c1cccnc1)N1CCN(c2ccccc2)CC1 (configuration not stated) | / | -15.6% | / | / | / | /
Cn1c(N)c(C(=O)COC(=O)c2cc(C3CC3)nc3ccccc23)c(=O)n(C)c1=O | -1.6% | -0.7% | -8.4% | -1.1% | 0.9% | ?
CC(=O)c1ccc[n+](CC(=O)NC(C)c2ccccc2)c1 (configuration not stated) | 1.2% | 0.1% | / | 0.9% | -2.3%[1.84 µM] | 0.0%

Source: PubChem
